{"source": "PubChem BioAssay (Tox21)", "note": "Records with an inconclusive call do not appear. Calls of active or inactive are those of the source. The call rests on the fitted dose curve; in most records, active means well fitted activation curve with a large enough effect in the repeat runs; inconclusive means weak or mixed curves; inactive means no such curve, though single readings can be large or run the other way. Non-standard residues stand in square brackets, D forms with d. Residues, ends and D or L forms follow the SMILES beside them. Orn = NCCC[C@H](N)C(=O)O"}
{"biological_target": "Nuclear receptor subfamily 1 group I member 2 (Homo sapiens) (UniProt O75469)", "assay": "CYP3A4 induction through human pregnane X receptor (PXR) by small molecules, qHTS assay (AID 1346984); further: on the % scale 0 is the no-effect control and ±100 the full control effect; nearly all actives have a fitted effect of over 40% in size", "conditions": "DPX-2 HepG2 PXR, CYP3A4-luciferin luminescence, 24 h; series mostly up to 46.1 µM; activation: at the top concentration", "how_it_was_run": "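Read-out is luminescence after One-Glo addition, following a 3 hr, 37C incubation with Luciferin-IPA CYP3A4 substrate (3uM final). Before that, compounds were on DPX-2 cells (HepG2 co-transfected with PXR element plus CYP3A4-promoter luciferase) for 24 hr at 37C.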"}
{"smiles": "CNC(=O)OCc1cccc(COC(=O)NC)n1", "activation": "21.2% (inactive)"}
{"smiles": "CCCCC[C@H](O)/C=C/[C@@H]1[C@@H](C/C=C\\CCCC(=O)O)[C@@H](O)C[C@H]1O", "Potency": "inactive"}
{"smiles": "Cc1cc(C(=O)NCCc2ccc(S(=O)(=O)NC(=O)NN3CCCCCC3)cc2)no1", "activation": "-7.07% (inactive)"}
{"smiles": "CC(C)C[C@@H]1NC(=O)[C@H](CCCN)NC(=O)[C@H](C(C)C)NC(=O)[C@@H]2CCCN2C(=O)[C@@H](Cc2ccccc2)NC(=O)[C@H](CC(C)C)NC(=O)[C@H](CCCN)NC(=O)[C@H](C(C)C)NC(=O)[C@@H]2CCCN2C(=O)[C@@H](Cc2ccccc2)NC1=O", "note": "(cyclo(V[Orn]L[dF]PV[Orn]L[dF]P))", "activation": "-36.1% (inactive)"}
{"smiles": "C=CC1=C(C(=O)O)N2C(=O)[C@@H](NC(=O)/C(=N\\O)c3csc(N)n3)[C@H]2SC1", "note": "(stereo in doubt)", "activation": "-8.13% (inactive)"}
{"smiles": "CO[C@H](C(=O)[C@@H](O)[C@@H](C)O)C1Cc2cc3cc(O[C@H]4C[C@@H](O[C@H]5C[C@@H](O)[C@H](O)[C@@H](C)O5)[C@@H](O)[C@@H](C)O4)c(C)c(O)c3c(O)c2C(=O)[C@H]1O[C@H]1C[C@@H](O[C@H]2C[C@@H](O[C@H]3C[C@](C)(O)[C@H](O)[C@@H](C)O3)[C@H](O)[C@@H](C)O2)[C@H](O)[C@@H](C)O1", "note": "(some centres undefined)", "activation": "11.9% (inactive)"}
{"smiles": "CC(=O)OCC1=C(C(=O)O)N2C(=O)[C@@H](NC(=O)Cc3ccccc3)[C@H]2SC1", "activation": "-3.75% (inactive)"}
{"smiles": "CC1(C)S[C@@H]2[C@H](NC(=O)[C@H](N)c3ccc(O)cc3)C(=O)N2[C@H]1C(=O)O", "activation": "11.4% (inactive)"}
{"smiles": "C=C1C(=C/C=C2\\CCC[C@]3(C)[C@@H]([C@H](C)CCCC(C)C)CC[C@@H]23)C[C@@H](O)C[C@@H]1O", "activation": "1.11% (inactive)"}
